This note sets out measurements from PubChem BioAssay.

For part of these data: Results with a measured potency or affinity are listed apart. Active and inactive are the calls of the source.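 The calls were made as follows, unless noted: active = primary screen hit whose calcium fluorescence ratio, in both repeats, exceeds the weak agonist control mean by 3 SD; inactive = the rest.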

As usually defined, the inhibition is the share of the control response that was lost under treatment.

The test system of assay [1] is TRPC4 beta (transient receptor potential cation channel C4), mouse. The assay is described as follows: activators of mouse TRPC4 channel, confirmation, cell-based, Fluo4 calcium, HEK293 TRPC4beta/mu-opioid, duplicates, 10 µM (AID 2426;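 active = fluorescence ratio normalized to control raised more than 50% in primary screen plus both repeat runs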). The note with it: Fluo4 calcium fluorescence, at 10 µM; hits give high values.
Assay [2] relates to transient receptor potential cation channel C4 beta (TRPC4), mouse. Briefly: activators of mouse TRPC4 channel, confirmation, cell-based, second round, Fluo4, HEK293 TRPC4beta/mu-opioid, 1 µM (AID 2461;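 active = primary screen active and over 50% activation in each of two duplicate runs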). As to conditions: Fluo4 calcium fluorescence, at 1 µM; hits give high values.
Assay [3] concerns TRPC4 (transient receptor potential cation channel C4 beta), mouse. The assay is described as follows: positive allosteric modulators of mouse TRPC4, confirmation, cell-based, second round, Fluo-4, HEK293 TRPC4beta/mu-opioid, 1 µM (AID 2554;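 active = primary screen hit whose fluorescence ratio, in both repeats, exceeds the weak agonist control mean by 3 SD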). The note with it: DAMGO EC20, Fluo-4 calcium flux, at 1 µM; hits give high values. On the technique in general: Calcium flux is commonly read through the fluorescence of an indicator in the cells.

The test system of assay [4] is TRPC4 beta (transient receptor potential cation channel C4), mouse. The assay is described as follows: positive allosteric modulators of mouse TRPC4, confirmation, cell-based, Fluo-4, HEK293 TRPC4beta/mu-opioid (AID 2555). As to conditions: DAMGO EC20, Fluo-4 calcium flux, at 10 µM; hits give high values.
Assay [5] addresses Short transient receptor potential channel 4 (Mus musculus) (UniProt Q9QUQ5). Briefly: inhibitors of mouse TRPC4 channel, confirmation, cell-based, Fluo4, HEK293 TRPC4beta/mu-opioid (AID 2636;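 active = calcium signal cut by more than 3 SD below the full-agonist control yet still positive, in both repeats and the earlier primary screen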). As to conditions: DAMGO, Fluo4 calcium flux, at 10 µM; hits give high values.
For assay [6] the target is unchanged. Briefly: inhibitors of mouse TRPC4 channel, confirmation, cell-based, second round, Fluo4, HEK293 TRPC4beta/mu-opioid, 1 µM (AID 2637;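 active = calcium signal ratio cut to more than 3 SD under the fully stimulated control mean yet still positive, in both repeats and the primary screen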;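 as to inhibition: percent of integrated ratio relative to wells lacking test compound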). As to conditions: Fluo4 calcium flux, DAMGO, at 1 µM; hits give high values.
Assay [7] shares this target. Briefly: mouse TRPC4 channel activators, dose response, cell-based, HEK293 TRPC4/mu-opioid, Fluo-4 calcium (AID 434937;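 active = primary screen activator hit with a dose response curve and TRPC4 channel activation at any tested dose; inactive = no activation, no dose response, or not a primary hit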).
Assay [8] has the same target. The assay is described as follows: TRPC4 positive allosteric modulators, dose response, cell-based, HEK293 TRPC4/mu-opioid, Fluo-4 calcium, EC20 DAMGO (AID 434941;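 active = earlier screen potentiator hit that boosts the TRPC4 ion channel at some dose, with a dose response; inactive = no potentiation, no dose response, or not a prior hit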;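 also: calcium entry triggered by an EC20 dose of DAMGO at the co-expressed mu-opioid receptor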).
The target of assay [9] is Short transient receptor potential channel 6 (Mus musculus) (UniProt Q61143). Briefly: inhibition of mouse TRPC6 channel, confirmation, selectivity assay for TRPC4 inhibitor project, cell-based, HEK293, membrane potential dye, duplicate (AID 434948;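 active = active in primary screen and both duplicates, each dropping signal beyond three positive-control SD with fluorescence still positive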). As to conditions: HEK293 TRPC6, membrane potential dye fluorescence, at 10 µM, stimulated with maximal-effect acetylcholine; hits give high values.
Sequence of Short transient receptor potential channel 6 (Mus musculus) (Q61143 whole entry, looked up): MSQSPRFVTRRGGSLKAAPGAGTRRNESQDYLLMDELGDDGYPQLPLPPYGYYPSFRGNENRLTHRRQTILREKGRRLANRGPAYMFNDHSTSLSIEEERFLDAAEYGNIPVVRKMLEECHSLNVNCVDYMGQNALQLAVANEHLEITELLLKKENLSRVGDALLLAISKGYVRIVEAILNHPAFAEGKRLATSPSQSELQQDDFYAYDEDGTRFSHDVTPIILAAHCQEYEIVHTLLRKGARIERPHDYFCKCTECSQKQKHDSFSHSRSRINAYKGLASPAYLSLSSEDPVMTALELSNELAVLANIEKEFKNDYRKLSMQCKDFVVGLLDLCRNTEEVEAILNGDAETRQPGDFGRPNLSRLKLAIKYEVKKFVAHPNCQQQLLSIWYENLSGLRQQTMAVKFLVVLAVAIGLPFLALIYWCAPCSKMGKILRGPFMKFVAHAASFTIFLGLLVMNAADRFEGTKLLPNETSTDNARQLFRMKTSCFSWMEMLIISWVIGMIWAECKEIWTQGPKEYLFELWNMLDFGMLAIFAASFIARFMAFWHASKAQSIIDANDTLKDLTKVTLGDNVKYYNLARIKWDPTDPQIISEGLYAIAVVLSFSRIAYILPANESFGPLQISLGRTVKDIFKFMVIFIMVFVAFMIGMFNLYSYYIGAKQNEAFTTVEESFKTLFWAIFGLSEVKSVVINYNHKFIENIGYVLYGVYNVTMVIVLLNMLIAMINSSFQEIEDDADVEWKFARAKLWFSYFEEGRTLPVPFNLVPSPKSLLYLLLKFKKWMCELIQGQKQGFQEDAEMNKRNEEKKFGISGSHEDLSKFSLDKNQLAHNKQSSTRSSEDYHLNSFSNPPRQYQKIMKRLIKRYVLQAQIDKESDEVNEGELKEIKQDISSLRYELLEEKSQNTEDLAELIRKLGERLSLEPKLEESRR

Assay [10] shares this target. Briefly: activation of mouse TRPC6 channel, confirmation, selectivity assay for TRPC4 activator project, cell-based, HEK293, membrane potential dye, duplicate (AID 434950;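 active = membrane potential signal rise above negative control mean plus 3 SD in both duplicates, also active in the earlier TRPC4 screen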). As to conditions: HEK293 TRPC6, membrane potential fluorescence, at 10 µM; hits give high values.
Assay [11] has the same target. Briefly: TRPC6 potentiation by TRPC4 potentiator hits, confirmation, selectivity assay for TRPC4 potentiator project, HEK293 cells, membrane potential dye, duplicate (AID 434952;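 active = compound raising the membrane signal above positive-control mean plus 3 SD in both repeats, and a primary screen hit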). The note with it: HEK293 TRPC6, membrane potential dye fluorescence, at 10 µM, maximal acetylcholine added after compound; hits give high values.
Assay [12] addresses Short transient receptor potential channel 4 (Mus musculus) (UniProt Q9QUQ5). Briefly: calcium flux activators in TRPC4/5HT1a cells, counter-screen for TRPC4 activator project, cell-based, second counter screen, HEK293 TRPC4/5HT1a, Fluo-4 (AID 434977;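 active = calcium signal rise above buffer-control mean plus 5 SD in both duplicates, and also a hit in the primary screen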). The note with it: Fluo-4 calcium flux, at 10 µM; hits give high values.
Assay [13] in a line: calcium flux inhibitors in TRPC4/5HT1a cells, confirmation, counter-screen for TRPC4 inhibitor project, cell-based, second counter screen, HEK293 TRPC4/5HT1a, Fluo-4 (AID 434978;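 active = primary screen active whose calcium signal fell more than 3 SD beyond the full-serotonin control mean in both duplicate plates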;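 as to outcome: serotonin given first at submaximal then at maximal dose after compound preincubation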). The note with it: Fluo-4 calcium flux, at 10 µM, serotonin added to trigger calcium flux; hits give high values.
Assay [14] relates to TRPC4 (mouse), co-expressed with 5HT1a in HEK293. Briefly: calcium flux potentiators in TRPC4/5HT1a cells, confirmation, counter-screen for TRPC4 potentiator project, cell-based, second counter screen, HEK293 TRPC4/5HT1a, Fluo-4 (AID 434979;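 active = signal rise over 3 SD above mean of control wells given weak agonist, in both repeats and first screen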). As to conditions: Fluo-4 calcium flux, at 10 µM, serotonin added at its EC20 dose; hits give high values.
The nature of assay [15]: calcium flux activation in mu-opioid HEK293 cells, confirmation, counter-screen for TRPC4 activator project, cell-based, HEK293 mu-opioid receptor line (AID 449723;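 active = hit in primary screen, with calcium signal over 5 SD above buffer well mean in both duplicates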;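 also: counter screen cells carry the mu-opioid receptor alone and lack TRPC4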). As to conditions: Fluo-4 calcium fluorescence, at 10 µM; hits give high values.
Assay [16] in a line: calcium flux enhancement in mu-opioid HEK293 cells, confirmation, counter-screen for TRPC4 allosteric potentiator project, cell-based, HEK293 mu-opioid receptor line (AID 449724;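 active = calcium signal rise more than 3 SD above the low-dose agonist control mean, in both duplicate plates and the primary screen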;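 also: HEK293 cells carrying mu-opioid receptor only with no TRPC4 channel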). The note with it: Fluo-4 calcium flux, at 10 µM, compound added before EC20 DAMGO stimulus; hits give high values.

Sequence of Short transient receptor potential channel 4 (Mus musculus) (Q9QUQ5 whole entry, looked up): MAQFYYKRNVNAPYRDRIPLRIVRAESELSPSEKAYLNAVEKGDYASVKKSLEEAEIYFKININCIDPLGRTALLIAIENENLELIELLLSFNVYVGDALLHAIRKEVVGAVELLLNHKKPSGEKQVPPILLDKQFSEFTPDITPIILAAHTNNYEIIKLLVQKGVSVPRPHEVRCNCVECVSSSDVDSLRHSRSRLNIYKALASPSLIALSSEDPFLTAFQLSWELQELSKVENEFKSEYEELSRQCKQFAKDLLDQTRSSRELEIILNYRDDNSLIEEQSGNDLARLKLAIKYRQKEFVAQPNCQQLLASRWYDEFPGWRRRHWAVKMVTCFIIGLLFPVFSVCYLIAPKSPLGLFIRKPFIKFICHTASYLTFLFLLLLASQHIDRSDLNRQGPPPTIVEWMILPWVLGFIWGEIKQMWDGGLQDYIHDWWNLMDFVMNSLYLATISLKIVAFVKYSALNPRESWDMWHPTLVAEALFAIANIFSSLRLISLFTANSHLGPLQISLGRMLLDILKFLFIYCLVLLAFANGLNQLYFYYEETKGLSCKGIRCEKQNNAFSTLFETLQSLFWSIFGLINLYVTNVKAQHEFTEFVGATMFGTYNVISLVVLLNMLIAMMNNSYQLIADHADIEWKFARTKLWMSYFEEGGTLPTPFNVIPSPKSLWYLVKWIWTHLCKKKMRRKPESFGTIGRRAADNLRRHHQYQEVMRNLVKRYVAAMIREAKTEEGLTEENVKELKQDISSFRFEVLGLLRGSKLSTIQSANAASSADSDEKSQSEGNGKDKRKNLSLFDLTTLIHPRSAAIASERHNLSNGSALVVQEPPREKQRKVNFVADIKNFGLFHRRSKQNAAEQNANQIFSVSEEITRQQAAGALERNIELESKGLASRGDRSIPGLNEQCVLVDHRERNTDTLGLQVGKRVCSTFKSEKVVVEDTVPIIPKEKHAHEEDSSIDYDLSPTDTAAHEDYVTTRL

Take `Fc1ccccc1COc1ccccc1CNCc1ccncc1`: the result in assay [1], in assay [2], in [3], in assay [4], in [6] and in [7] was inactive. Moreover, the outcome in assay [8], in assay [9], in assay [10], in [11], in assay [12] and in [13] was inactive. Further, the result in [14], in [15] and in assay [16] was inactive. The inhibition in assay [5] was 79% (active).

Take `CCC(O)C1CCN(Cc2cn(-c3ccc(OC)cc3)nc2-c2cccc(F)c2)CC1` (stereo not given): the outcome in assay [1], in assay [2], in [3], in [4], in assay [6] and in assay [7] was inactive. Moreover, the outcome in [8], in assay [9], in assay [10], in assay [11], in assay [12] and in assay [13] was inactive. Further, the result in assay [14], in assay [15] and in assay [16] was inactive. The inhibition in assay [5] was 98% (active).

Consider `O=C(CCCSc1nc2ccccc2[nH]1)NCc1ccccc1Cl`, for which the outcome in assay [1], in assay [2], in assay [3], in [4], in [7] and in [8] was inactive. In addition, the result in [9], in assay [10], in [11], in assay [12], in assay [14] and in assay [15] was inactive. The outcome in assay [16] was inactive. Also, the inhibition in assay [5] was 88% (active); in assay [6], 46% (active); in assay [13] it was 27.7% (active).

On to `CC(C)Cc1nc(N2CCOCC2)c(C#N)c2c1CCC2`, for which the result in assay [1], in assay [2], in [3], in assay [4], in assay [7] and in assay [8] was inactive. The compound was called inactive in assay [9], in [10], in assay [11], in [12], in assay [14] and in assay [15]. Further, the result in assay [16] was inactive. For the same compound, the results for the inhibition in [5], in assay [6] and in [13] were 76% (active), 50% (active) and 35.1% (active), respectively.

In the case of `CC(C)NC(=S)N1CCN(C/C=C/c2ccccc2)CC1`, the outcome in assay [1], in [2], in assay [3], in assay [4], in assay [6] and in assay [7] was inactive. The result in assay [8], in [9], in assay [10], in [11], in [12] and in assay [13] was inactive. Moreover, the outcome in [14], in assay [15] and in [16] was inactive. Further, the inhibition in [5] is 71% (active).

Turning to `O=C(Nc1ccccc1Oc1cccnc1)C1CCCN(Cc2ccc(F)cc2)C1` (stereo not given), the result in assay [1], in assay [2], in [3], in assay [4], in assay [7] and in [8] was inactive. Also, the compound was called inactive in assay [9], in assay [10], in assay [11], in [12], in assay [14] and in assay [15]. In addition, the outcome in assay [16] was inactive. The inhibition in assay [5] is 87% (active); in [6] it was 43% (active); in assay [13] it was 30.2% (active).

As for `CC(C)Cc1cc(CN2CCCC(CO)(Cc3cccc(Cl)c3)C2)[nH]n1` (stereo not given), the outcome in assay [1], in assay [2], in [3], in [4], in assay [6] and in assay [7] was inactive. Further, the outcome in assay [8], in [9], in assay [10], in assay [11], in assay [12] and in [14] was inactive. For the same compound, the result in assay [15] and in [16] was inactive. The inhibition was 91% (active) in assay [5] and 42.2% (active) in [13].

Take `CCN(CC)CCN(C(=O)c1ccccc1OC)c1nc2ccc(F)cc2s1`: the result in [1], in assay [2], in [3], in assay [4], in assay [6] and in assay [7] was inactive. For the same compound, the result in assay [8], in [9], in assay [10], in assay [11], in [12] and in [13] was inactive. Further, the outcome in [14], in assay [15] and in assay [16] was inactive. Further, the inhibition in [5] is 84% (active).

`CCCCCCCNC(=O)COc1ccc2c(c1)C(=O)CC(C)(C)O2`: the result in [1], in assay [2], in assay [3], in assay [4], in assay [7] and in [8] was inactive. Also, the compound was called inactive in assay [9], in [10], in [11], in assay [12], in [14] and in [15]. Also, in assay [16], the result was inactive. Further, the inhibition in assay [5] was 81% (active); in [6] it was 46% (active); in assay [13], 24.7% (active).

In the case of `CC#CC[N+](C)(C)CCCCCCCCCCCC`, the outcome in assay [1], in assay [2], in assay [3], in assay [4], in assay [7] and in [8] was inactive. In addition, the compound was called inactive in assay [10], in assay [11], in assay [12], in [14], in assay [15] and in [16]. Further, the inhibition is 97% (active) in [5], 55% (active) in assay [6], 36% (active) in assay [9] and 9.36% (active) in assay [13].

As for `COc1cccc(NC(=O)CCC(=O)N2CC(C)Oc3ccc(C)cc32)c1` (stereo not given), the result in [1], in assay [2], in assay [3], in assay [4], in assay [6] and in [7] was inactive. Further, the outcome in [8], in assay [9], in assay [10], in assay [11], in [12] and in assay [14] was inactive. The result in assay [15] and in assay [16] was inactive. For the same compound, the inhibition in assay [5] is 85% (active); in assay [13], 42.1% (active).

For the compound `C=CCN1CCN(C(c2cccc(OC)c2OC)c2nnnn2CCC(C)C)CC1` (stereo not given), the result in [1], in assay [2], in [3], in assay [4], in assay [6] and in assay [7] was inactive. For the same compound, the result in [8], in [9], in assay [10], in assay [11], in [12] and in assay [13] was inactive. Moreover, the outcome in assay [14], in [15] and in [16] was inactive. The inhibition in assay [5] is 51% (active).

As to `Cn1c(-c2ccccc2)cnc1NCc1ccc(F)cc1`, the outcome in assay [1], in [2], in assay [3], in assay [4], in [7] and in [8] was inactive. Also, the result in [9], in assay [10], in assay [11], in assay [12], in assay [14] and in [15] was inactive. Also, in assay [16], the outcome was inactive. For the same compound, the inhibition in assay [5] was 81% (active); in assay [6] it was 53% (active); in [13] it was 25.1% (active).

Consider `Cc1cccc2cc(CN(CCCN(C)C)C(=S)NCCc3ccccc3)c(=O)[nH]c12`, for which the outcome in [1], in assay [2], in [3], in [4], in assay [5] and in assay [6] was inactive. For the same compound, the outcome in assay [7], in assay [8], in assay [9], in assay [10], in [11] and in assay [12] was inactive. Further, the outcome in assay [13], in [14], in [15] and in assay [16] was inactive.

For the compound `Cc1ccc(NC(=O)CN2CCc3ccccc3C2)cc1F`, the outcome in assay [1], in [2], in [3], in [4], in [6] and in assay [7] was inactive. Besides, the outcome in assay [8], in assay [9], in assay [10], in assay [11], in assay [12] and in assay [13] was inactive. Further, the result in assay [14], in assay [15] and in assay [16] was inactive. In addition, the inhibition in assay [5] is 88% (active).
